The text below walks through data of PubChem BioAssay (EPA / NIEHS).

Results filed as inconclusive are left out. Calls of active or inactive are those of the source. The calls were made as follows, unless noted: active = hit-call score of the fitted dose curve at least 0.9, where 1 is the maximum; inconclusive = response in the unintended direction; inactive = score below 0.9.

By AC50 is commonly meant the concentration at which the activity in the assay is half-maximal.

The target in assay [1] is Myc proto-oncogene protein (Homo sapiens) (UniProt P01106). Nature of the assay: ATG_Myc_CIS: Attagene CIS-FACTORIAL HepG2 Assay for human Myelocytomatosis (Myc) Proto-Oncogene Transcription Factor (AID 2282990; active = hit-call score of the fitted dose curve at least 0.9, where 1 is the maximum; inactive = score below 0.9). Particulars: HepG2, Attagene cis-reporter transcription factor activity; actives raise or lower the signal. An outline of the steps: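 Cells of the HepG2 human liver line bear multiple cis-driven reporter transcription units. Reporter mRNA after 24 h exposure is reverse-transcribed, amplified, labelled and resolved by capillary electrophoresis, with gain- or loss-of-signal fitting relative to DMSO.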

Assay [2] in a line: ATG_NRF2_ARE_CIS: Attagene CIS-FACTORIAL HepG2 Assay for human Nuclear Factor Erythroid 2 Related Factor 2 (NFR2) response to Antioxidant Response Elements (ARE) (AID 2282992; active = hit-call score of the fitted dose curve at least 0.9, where 1 is the maximum; inactive = score below 0.9;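 as to AC50: reporter mRNA level measured by RT-PCR and capillary electrophoresis fluorescence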). Particulars: HepG2 Attagene ARE/NRF2 reporter, transcription factor activity; actives raise or lower the signal. An outline of the steps: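 Transient MRTU transfection of HepG2; 24 h compound exposure; TriZol RNA, RT with oligo(dT), PCR, 6-FAM primer extension, HpaI cut, CE. Bidirectional fit vs DMSO.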

The nature of assay [3]: ATG_Oct_MLP_CIS: Attagene CIS-FACTORIAL HepG2 Assay for human Octamer-Binding Transcription Factor (Oct) (AID 2282993; active = hit-call score of the fitted dose curve at least 0.9, where 1 is the maximum; inactive = score below 0.9). Particulars: HepG2 Attagene cis-factorial Oct reporter, mRNA; actives raise or lower the signal. An outline of the steps: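 Transfected HepG2 cells, 24 h treatment. Reporter mRNA quantified by RT-PCR–capillary electrophoresis; bidirectional fitting against DMSO.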

In assay [4] the target is human Peroxisome Proliferator-activated Receptor alpha (PPARa), PPARA (gene 5465) (UniProt Q07869). Nature of the assay: ATG_PPARa_TRANS: Attagene TRANS-FACTORIAL HepG2 Assay for human Peroxisome Proliferator-activated Receptor alpha (PPARa) (AID 2283001).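 As to AC50: potency for gain of reporter signal over DMSO so agonist or activator.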 An outline of the steps: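 Read-out is fluorescence of reporter cDNA fragments resolved by capillary electrophoresis after RT-PCR. Human HepG2 liver cells carried transfected PPARa-Gal4 chimera and GAL4-UAS reporter units, treated 24 h; activity scored as increase over DMSO.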

Assay [5] addresses human Peroxisome Proliferator-activated Receptor delta (PPARd), PPARD (gene 5467) (UniProt Q03181). Nature of the assay: ATG_PPARd_TRANS: Attagene TRANS-FACTORIAL HepG2 Assay for human Peroxisome Proliferator-activated Receptor delta (PPARd) (AID 2283002). An outline of the steps:
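Cell-based TRANS reporter: HepG2, transient MRTU transfection, 24 h exposure. Readout = reporter mRNA (RT-PCR/CE, 6-FAM). Gain-of-signal fit vs DMSO control.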

The target in assay [6] is human Retinoic Acid Receptor beta (RARb), RARB (gene 5915) (UniProt P10826). Nature of the assay: ATG_RARb_TRANS: Attagene TRANS-FACTORIAL HepG2 Assay for human Retinoic Acid Receptor beta (AID 2283004). An outline of the steps: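 Induction of reporter mRNA from a chimeric RARb-Gal4 construct was measured by RT-PCR, FAM labelling, HpaI digestion and capillary electrophoresis. Measurements followed 24 h compound treatment of transiently transfected human HepG2 liver cells, with DMSO as baseline.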

For assay [7], the target named is Peroxisome proliferator-activated receptor gamma (Homo sapiens) (UniProt P37231). Kind of assay: ATG_PPARg_TRANS: Attagene TRANS-FACTORIAL HepG2 Assay for human Peroxisome Proliferator-activated Receptor-gamma (PPARg) (AID 2283007). An outline of the steps: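 Chimeric NR-Gal4 transactivation is measured in transiently transfected HepG2 cells by reporter mRNA induction at 24 h. Detection uses RT-PCR with fluorescent labelling and capillary electrophoresis; DMSO defines baseline.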

The target of assay [8] is Nuclear receptor subfamily 1 group I member 2 (Homo sapiens) (UniProt O75469). Nature of the assay: ATG_PXR_TRANS: Attagene TRANS-FACTORIAL HepG2 Assay for human Pregnane X Receptor (PXR) (AID 2283008). An outline of the steps:
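Read-out is fluorescence of labelled reporter cDNA fragments separated by capillary electrophoresis after RT-PCR and HpaI digestion. Source: HepG2 cells carrying PXR-GAL4/UAS reporter constructs, treated 24 h; activity fitted upward relative to DMSO.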

The target in assay [9] is human RAR-related Orphan Receptor beta (RORb), RORB (gene 6096) (UniProt Q92753). Kind of assay: ATG_RORb_TRANS: Attagene TRANS-FACTORIAL HepG2 Assay for human RAR-related Orphan Receptor beta (RORb) (AID 2283010). An outline of the steps:
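HepG2 cells transiently transfected with GAL4-UAS reporter units expressing chimeric NR-Gal4 protein; reporter mRNA measured 24 h after dosing by RT-PCR, 6-FAM labelling and capillary electrophoresis. Gain-of-signal fitted relative to DMSO baseline.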

Assay [10] concerns the target Cellular tumor antigen p53 (Homo sapiens) (UniProt P04637). Nature of the assay: ATG_p53_CIS: Attagene CIS-FACTORIAL HepG2 Assay for human p53 Transcription Factor (AID 2282994; active = hit-call score of the fitted dose curve at least 0.9, where 1 is the maximum; inactive = score below 0.9). Particulars: HepG2 p53 cis-element reporter, Attagene mRNA; actives raise or lower the signal. An outline of the steps:
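HepG2, transient MRTU transfection (cis promoter elements, endogenous TFs); 24 h dosing; RNA isolation, RT-PCR, 6-FAM primer extension, HpaI digest, CE fluorescence; bidirectional fit vs DMSO.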

Assay [11] can be described thus: BSK_3C_TissueFactor: BioMAP Diversity Plus: 3C Assay for Tissue Factor Biomarker Activity (AID 2282997; active = hit-call score of the fitted dose curve at least 0.9, where 1 is the maximum; inactive = score below 0.9). Particulars: BioMAP 3C HUVEC, tissue factor biomarker readout; actives raise or lower the signal. An outline of the steps: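 Dosing of human umbilical vein endothelial cells preceded a 24 h incubation. Tissue Factor was then read by ELISA, with increases and decreases both scored relative to DMSO controls.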

Assay [12] in a line: BSK_3C_uPAR: BioMAP Diversity Plus: 3C Assay for Urokinase-type plasminogen activator receptor (uPAR) Biomarker Activity (AID 2282998; active = hit-call score of the fitted dose curve at least 0.9, where 1 is the maximum; inactive = score below 0.9). Particulars: BioMAP 3C HUVEC, uPAR biomarker ELISA; actives raise or lower the signal. An outline of the steps:
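Readout: ELISA for surface uPAR. System: human umbilical vein endothelial primary cells, 24 h after chemical exposure. Analysis: bidirectional fit, DMSO baseline.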
For orientation: In an ELISA, binding on a coated surface is turned into a signal by an enzyme label.

A short description of assay [13]: BSK_3C_VCAM1: BioMAP Diversity Plus: 3C Assay for Vascular cell adhesion molecule 1 (VCAM1) Biomarker Activity (AID 2282999; active = hit-call score of the fitted dose curve at least 0.9, where 1 is the maximum; inactive = score below 0.9). Particulars: BioMAP 3C HUVEC, VCAM1 ELISA, cytokine-stimulated; actives raise or lower the signal. An outline of the steps: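 Endothelial cells from human umbilical vein are treated with test chemical. At 24 h, VCAM-1 is measured by ELISA, and responses in either direction are fitted relative to DMSO.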

Assay [14] can be described thus: BSK_4H_Eotaxin3: BioMAP Diversity Plus: 4H Assay for Eotaxin 3 Biomarker Activity (AID 2283000; active = hit-call score of the fitted dose curve at least 0.9, where 1 is the maximum; inactive = score below 0.9). Particulars: primary human endothelial cells (HUVEC); actives raise or lower the signal. An outline of the steps: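 Human umbilical vein endothelial cells (BSK_4H system) dosed with test chemical; Eotaxin-3 (CCL26) measured by ELISA 24 h after dosing. Bidirectional curve fitting relative to DMSO negative control as baseline.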

Assay [15] is described as follows: BSK_3C_Proliferation: Cell Proliferation Assessment in the BioMAP Diversity Plus: 3C Assay (AID 2283006; active = hit-call score of the fitted dose curve at least 0.9, where 1 is the maximum; inactive = score below 0.9;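 also: potency may reflect either rise or fall in cell number versus DMSO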). Particulars: primary human endothelial cells (HUVEC). An outline of the steps:
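Subconfluent HUVEC (3C system) cultured with chemical; relative cell number read at 48 h by sulforhodamine B total-protein staining (0.1% SRB after 10% TCA fixation, 560 nm). Bidirectional fit relative to DMSO.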

The target in assay [16] is human Retinoic Acid Receptor gamma (RARg), RARG (gene 5916) (UniProt P13631). Nature of the assay: ATG_RARg_TRANS: Attagene TRANS-FACTORIAL HepG2 Assay for human Retinoic Acid Receptor gamma (RARg) (AID 2283009). An outline of the steps: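 HepG2 transiently transfected with GAL4-UAS reporter units and chimeric NR-Gal4 constructs; 24 h compound exposure. Reporter mRNA quantified by RT-PCR, FAM labeling, HpaI digestion and capillary electrophoresis; gain-of-signal versus DMSO.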

Assay [17] has as its target human RAR-related Orphan Receptor gamma (RORg), RORC (gene 6097) (UniProt P51449). Nature of the assay: ATG_RORg_TRANS: Attagene TRANS-FACTORIAL HepG2 Assay for human RAR-related Orphan Receptor gamma (RORg) (AID 2283011). An outline of the steps: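 Reporter transcripts from a transfected RORg-GAL4 chimera in HepG2 cells were quantified 24 h after dosing by RT-PCR, 6-FAM labelling, HpaI digestion and capillary electrophoresis; increases over DMSO baseline were fitted.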

Assay [18] has as its target Retinoic acid receptor alpha (Homo sapiens) (UniProt P10276). Nature of the assay: ATG_RARa_TRANS: Attagene TRANS-FACTORIAL HepG2 Assay for human Retinoic Acid Receptor alpha (RARa) (AID 2283005). An outline of the steps: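 Reporter transcripts, measured by RT-PCR with fluorescent labeling and capillary electrophoresis after 24 h dosing, reflect activity of an exogenous human RARa–GAL4 fusion in transiently transfected HepG2. Fitted for increase relative to DMSO.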

Peroxisome proliferator-activated receptor gamma (Homo sapiens), sequence (P37231 whole entry, looked up, the tested form may be a part): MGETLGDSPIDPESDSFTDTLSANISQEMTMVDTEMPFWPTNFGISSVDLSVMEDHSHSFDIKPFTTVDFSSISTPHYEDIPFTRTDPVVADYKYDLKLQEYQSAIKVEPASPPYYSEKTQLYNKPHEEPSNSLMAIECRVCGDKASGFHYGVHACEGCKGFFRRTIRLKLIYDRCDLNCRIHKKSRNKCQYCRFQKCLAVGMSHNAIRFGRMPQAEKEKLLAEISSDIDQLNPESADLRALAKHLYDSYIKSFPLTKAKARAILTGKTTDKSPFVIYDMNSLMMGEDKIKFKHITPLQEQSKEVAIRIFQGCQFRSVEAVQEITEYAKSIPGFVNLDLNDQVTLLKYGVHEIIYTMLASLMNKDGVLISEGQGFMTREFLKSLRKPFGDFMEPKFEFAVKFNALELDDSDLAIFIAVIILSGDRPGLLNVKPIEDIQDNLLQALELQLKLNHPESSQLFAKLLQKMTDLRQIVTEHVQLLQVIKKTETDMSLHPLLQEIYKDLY
human Peroxisome Proliferator-activated Receptor alpha (PPARa), PPARA (gene 5465), sequence (Q07869 whole entry, looked up, the tested form may be a part): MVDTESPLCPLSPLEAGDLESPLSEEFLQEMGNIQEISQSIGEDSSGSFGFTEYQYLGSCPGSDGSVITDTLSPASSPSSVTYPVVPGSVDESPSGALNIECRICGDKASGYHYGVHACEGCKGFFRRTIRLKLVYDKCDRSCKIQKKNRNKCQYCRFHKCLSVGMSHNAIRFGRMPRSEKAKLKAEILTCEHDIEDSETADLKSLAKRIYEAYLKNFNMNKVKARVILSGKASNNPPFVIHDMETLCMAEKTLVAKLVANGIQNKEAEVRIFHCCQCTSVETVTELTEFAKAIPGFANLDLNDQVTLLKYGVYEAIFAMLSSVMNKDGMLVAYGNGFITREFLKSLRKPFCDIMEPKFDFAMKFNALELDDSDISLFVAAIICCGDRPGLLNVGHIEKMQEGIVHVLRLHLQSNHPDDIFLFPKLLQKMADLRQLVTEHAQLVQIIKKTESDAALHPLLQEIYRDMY
human Retinoic Acid Receptor beta (RARb), RARB (gene 5915), sequence (P10826 whole entry, looked up, the tested form may be a part): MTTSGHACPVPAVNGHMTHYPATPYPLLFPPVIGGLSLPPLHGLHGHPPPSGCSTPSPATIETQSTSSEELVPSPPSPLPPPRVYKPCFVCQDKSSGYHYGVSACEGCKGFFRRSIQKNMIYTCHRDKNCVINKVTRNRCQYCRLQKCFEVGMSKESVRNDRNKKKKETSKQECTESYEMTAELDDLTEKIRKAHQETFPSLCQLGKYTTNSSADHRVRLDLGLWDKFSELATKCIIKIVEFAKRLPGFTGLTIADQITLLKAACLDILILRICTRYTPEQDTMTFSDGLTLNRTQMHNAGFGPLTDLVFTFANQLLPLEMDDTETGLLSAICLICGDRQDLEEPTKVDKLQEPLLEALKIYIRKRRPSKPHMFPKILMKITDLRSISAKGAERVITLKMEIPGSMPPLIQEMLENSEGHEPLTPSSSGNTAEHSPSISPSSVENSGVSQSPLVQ
Cellular tumor antigen p53 (Homo sapiens), sequence (P04637 whole entry, looked up): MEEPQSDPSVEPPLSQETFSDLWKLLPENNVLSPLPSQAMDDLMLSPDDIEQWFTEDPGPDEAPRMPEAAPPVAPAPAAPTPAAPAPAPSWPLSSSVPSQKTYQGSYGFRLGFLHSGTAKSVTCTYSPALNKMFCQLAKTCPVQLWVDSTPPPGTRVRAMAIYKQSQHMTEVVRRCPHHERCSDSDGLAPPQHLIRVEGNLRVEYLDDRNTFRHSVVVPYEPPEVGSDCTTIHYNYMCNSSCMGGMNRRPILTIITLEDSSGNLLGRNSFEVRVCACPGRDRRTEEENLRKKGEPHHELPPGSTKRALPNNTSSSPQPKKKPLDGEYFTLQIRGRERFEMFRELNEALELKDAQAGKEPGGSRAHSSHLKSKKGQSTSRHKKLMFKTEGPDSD
human Peroxisome Proliferator-activated Receptor delta (PPARd), PPARD (gene 5467), sequence (Q03181 whole entry, looked up): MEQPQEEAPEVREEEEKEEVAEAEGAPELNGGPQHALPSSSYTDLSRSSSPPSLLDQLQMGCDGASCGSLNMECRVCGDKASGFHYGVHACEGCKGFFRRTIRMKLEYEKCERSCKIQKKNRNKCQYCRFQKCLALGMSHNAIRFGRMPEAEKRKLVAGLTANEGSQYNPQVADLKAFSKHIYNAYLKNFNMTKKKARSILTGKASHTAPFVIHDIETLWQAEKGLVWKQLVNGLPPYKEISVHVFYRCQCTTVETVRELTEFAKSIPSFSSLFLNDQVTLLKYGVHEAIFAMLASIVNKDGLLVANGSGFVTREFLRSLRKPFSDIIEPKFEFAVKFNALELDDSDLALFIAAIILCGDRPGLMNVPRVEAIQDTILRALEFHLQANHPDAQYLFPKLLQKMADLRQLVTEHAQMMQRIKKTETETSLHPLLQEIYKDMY
human RAR-related Orphan Receptor beta (RORb), RORB (gene 6096), sequence (Q92753 whole entry, looked up, the tested form may be a part): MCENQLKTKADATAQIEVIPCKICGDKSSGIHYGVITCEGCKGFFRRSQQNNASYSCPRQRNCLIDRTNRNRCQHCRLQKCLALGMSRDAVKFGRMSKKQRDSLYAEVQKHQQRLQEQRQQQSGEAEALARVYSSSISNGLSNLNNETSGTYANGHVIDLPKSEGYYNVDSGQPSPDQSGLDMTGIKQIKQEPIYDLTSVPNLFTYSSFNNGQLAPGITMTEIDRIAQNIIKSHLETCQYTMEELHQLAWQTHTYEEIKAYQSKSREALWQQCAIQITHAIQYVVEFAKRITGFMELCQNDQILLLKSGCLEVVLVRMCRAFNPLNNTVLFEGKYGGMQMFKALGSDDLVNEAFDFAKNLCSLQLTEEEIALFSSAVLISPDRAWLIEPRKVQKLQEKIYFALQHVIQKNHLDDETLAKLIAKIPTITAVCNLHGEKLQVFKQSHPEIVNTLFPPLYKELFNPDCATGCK
Nuclear receptor subfamily 1 group I member 2 (Homo sapiens), sequence (O75469 whole entry, looked up, the tested form may be a part): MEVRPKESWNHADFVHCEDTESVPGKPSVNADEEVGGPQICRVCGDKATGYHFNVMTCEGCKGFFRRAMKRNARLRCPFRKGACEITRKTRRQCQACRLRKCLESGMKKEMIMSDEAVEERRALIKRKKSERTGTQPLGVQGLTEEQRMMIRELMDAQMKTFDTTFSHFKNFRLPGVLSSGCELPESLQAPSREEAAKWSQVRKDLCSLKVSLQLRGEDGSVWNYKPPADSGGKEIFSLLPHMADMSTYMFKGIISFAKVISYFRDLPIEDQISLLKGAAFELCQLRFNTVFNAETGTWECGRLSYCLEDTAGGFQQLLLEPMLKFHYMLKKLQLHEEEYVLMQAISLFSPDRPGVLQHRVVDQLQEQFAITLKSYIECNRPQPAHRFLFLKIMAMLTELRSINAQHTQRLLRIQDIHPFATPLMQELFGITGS
Myc proto-oncogene protein (Homo sapiens), sequence (P01106 whole entry, looked up): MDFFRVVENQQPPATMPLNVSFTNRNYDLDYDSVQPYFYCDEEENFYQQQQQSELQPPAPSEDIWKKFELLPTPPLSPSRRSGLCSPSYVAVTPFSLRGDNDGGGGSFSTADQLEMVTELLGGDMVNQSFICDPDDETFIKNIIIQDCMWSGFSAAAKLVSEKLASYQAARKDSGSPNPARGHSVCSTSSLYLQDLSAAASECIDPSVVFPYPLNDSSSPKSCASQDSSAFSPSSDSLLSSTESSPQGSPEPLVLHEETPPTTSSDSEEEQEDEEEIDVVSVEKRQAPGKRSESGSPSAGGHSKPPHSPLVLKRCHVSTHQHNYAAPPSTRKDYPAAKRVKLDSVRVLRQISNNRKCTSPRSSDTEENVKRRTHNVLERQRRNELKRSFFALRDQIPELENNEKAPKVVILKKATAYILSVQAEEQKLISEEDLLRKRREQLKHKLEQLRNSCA
human Retinoic Acid Receptor gamma (RARg), RARG (gene 5916), sequence (P13631 whole entry, looked up, the tested form may be a part): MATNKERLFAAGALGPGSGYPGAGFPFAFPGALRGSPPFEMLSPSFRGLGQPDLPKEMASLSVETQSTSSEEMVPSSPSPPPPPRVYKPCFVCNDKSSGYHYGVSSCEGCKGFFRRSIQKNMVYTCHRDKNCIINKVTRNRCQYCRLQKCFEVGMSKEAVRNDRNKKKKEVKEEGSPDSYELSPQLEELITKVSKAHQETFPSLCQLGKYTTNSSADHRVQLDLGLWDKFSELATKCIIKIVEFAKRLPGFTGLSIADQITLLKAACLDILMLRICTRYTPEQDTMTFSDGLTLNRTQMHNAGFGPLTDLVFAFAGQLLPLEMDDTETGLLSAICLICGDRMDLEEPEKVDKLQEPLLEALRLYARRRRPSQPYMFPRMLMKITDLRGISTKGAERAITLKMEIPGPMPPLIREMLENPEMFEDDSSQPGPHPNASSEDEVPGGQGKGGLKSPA
Retinoic acid receptor alpha (Homo sapiens), sequence (P10276 whole entry, looked up, the tested form may be a part): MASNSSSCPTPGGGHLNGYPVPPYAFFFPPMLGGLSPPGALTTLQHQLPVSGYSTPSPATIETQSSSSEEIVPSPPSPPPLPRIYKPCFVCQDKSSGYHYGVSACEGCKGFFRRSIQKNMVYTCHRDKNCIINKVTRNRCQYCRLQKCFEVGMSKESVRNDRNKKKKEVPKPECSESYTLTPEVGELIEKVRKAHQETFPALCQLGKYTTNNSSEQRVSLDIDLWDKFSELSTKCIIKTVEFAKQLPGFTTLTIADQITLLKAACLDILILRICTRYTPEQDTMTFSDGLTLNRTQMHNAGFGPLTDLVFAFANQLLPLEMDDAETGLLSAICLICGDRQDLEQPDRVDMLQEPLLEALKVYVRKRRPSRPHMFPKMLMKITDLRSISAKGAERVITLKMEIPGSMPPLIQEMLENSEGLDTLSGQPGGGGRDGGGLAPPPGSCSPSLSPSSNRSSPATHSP

For `CCCCCCCC/C=C\CCCCCCCC(=O)OCC`, the result in [1], in assay [2], in [3], in [5], in assay [6] and in assay [8] was inactive. Moreover, the compound was classed as inactive in assay [9]. For the same compound, the AC50 is 45.1 µM (active) in assay [4] and 50.5 µM (active) in [7].
As to `CCCCCC(C=O)=Cc1ccccc1`, the compound was called inactive in assay [1], in assay [5], in assay [8] and in [16]. For the same compound, the AC50 was 100 µM (active) in assay [2]; 164 µM (active) in assay [10]; 31.7 µM (active) in assay [11]; 31.5 µM (active) in assay [12]; 33.1 µM (active) in assay [13]; 31 µM (active) in assay [14]. Further, the AC50 in [4] was 27.5 µM (active); in assay [15], 30.8 µM (active); in assay [7] it was 27.6 µM (active).
Regarding `CC(C)=CCCC(C)CC(=O)O` (centres undefined), the compound was called inactive in assay [1], in assay [2], in assay [3], in [4], in assay [5] and in assay [7]. Further, the outcome in assay [8] and in [17] was inactive.
Take `COc1ccc(CCN2CCC(Nc3nc4ccccc4n3Cc3ccc(F)cc3)CC2)cc1`: the result in [1], in assay [10], in assay [11], in [13], in assay [6] and in assay [18] was inactive. Besides, the compound was called inactive in assay [8], in [16] and in assay [9]. Moreover, the AC50 was 1.99 µM (active) in assay [2], 5 µM (active) in assay [12], 5 µM (active) in assay [14] and 6.51 µM (active) in assay [15].
Take `CCCOCCO`: the compound was called inactive in assay [1], in assay [2], in [10], in assay [4], in [6] and in [7]. Besides, the compound was called inactive in assay [8] and in assay [9].
In the case of `COC(=O)Nc1ccc(Cl)c(Cl)c1`, the outcome in assay [1], in [10], in assay [4], in assay [5] and in assay [8] was inactive. In addition, the AC50 was 100 µM (active) in assay [2] and 27.4 µM (active) in assay [7].
On to `Nc1c(S(=O)(=O)O)cc(Br)c2c1C(=O)c1ccccc1C2=O`, for which the result in [1], in assay [3] and in assay [4] was inactive. Also, the AC50 is 73.8 µM (active) in assay [2], 27.5 µM (active) in assay [7] and 40.2 µM (active) in [8].
